Only some compounds are listed: those with a hit (about 4% of all), similar ones and a draw of the others.
CF NFkB inh: inhibitors of cystic fibrosis induced NF-kB; inhibition, % at 5 µM; KKLEB NF-kB-GFP reporter, PAF-induced, GFP fluorescence overnight; AID 588850; 0.86% of 360,000 active;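 active means at least 50% inhibition at 5 µM, scaled per plate between neutral and stimulator controls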;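 further: PAF is a Pseudomonas aeruginosa culture filtrate used as stimulus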
KKLEB cytotox: reduces viability of KKLEB cystic fibrosis airway cells | 0.36% of 360,000 active | activity change (cytotoxicity), % at 5 µM | KKLEB CF airway cells viability, ATPlite luminescence, overnight; active compounds read low; cells stimulated with P. aeruginosa culture filtrate;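 active means corrected activity change at or below -50% at 5 µM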
TWEAK Fn14 block: inhibitors of TWEAK-Fn14 interaction signaling; 2% of 360,000 active; AID 1159606; inhibition, % at 10 µM; TWEAK-stimulated Fn14 reporter cells, luciferase luminescence, 8 h; in the data active means inhibition above about 50%
Peg3 prom inh: inhibitors of Peg3 promoter; AID 588405; 1.7% of 360,000 active; inhibition, % at 20 µM; HeLa PEG-Prom luciferase reporter, luminescence, overnight;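 active means inhibition of at least 50% at 20 µM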
HIF-2a inh: blocks HIF-2a reporter activity; 786-0 RCC cells HIF-2a reporter, luciferase luminescence, overnight; 0.72% of 360,000 active; AID 624352; inhibition, % at 18.8 µM;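 active means inhibition of the luminescence signal of 40% or more relative to plate controls, in a single-dose primary screen at 18.75 µM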
TROY NFkB inh: blocks TROY-dependent signaling in reporter cells; 0.98% of 360,000 active; AID 1347056; Q293 LMP1-TROYcd NF-kB luciferase reporter, 4 h; inhibition, % at 10 µM;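 active means compounds whose plate-normalised and pattern-corrected inhibition of the luciferase reporter signal at the single screening dose is 50% or more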
Each line names hits and unclear results; the compound was inactive in the other large screens; ! = repeats disagree.

CS(=O)(=O)N(CCc1ccccc1)CC(=O)NCc1ccco1	TWEAK Fn14 block 81.5 (no result: TROY NFkB inh)
CC(C)(C)OC(=O)NCc1ccc(CNC(=O)c2[nH]cnc2C(=O)NC2CCN(C(=O)OC(C)(C)C)CC2)cc1	TWEAK Fn14 block 57, Peg3 prom inh 61
COc1ccc(OC)c(CNc2ccc3c(c2)CCC3)c1	TWEAK Fn14 block 61, TROY NFkB inh 51
CN(C)C(CNC(=O)CSc1nnc(-c2ccco2)o1)c1ccccc1 (centres undefined)	TWEAK Fn14 block 98
COc1ccccc1NC(=O)COc1ccc(/C=N/NC(=O)CSCc2cc(C)cc(C)c2)cc1	none
Cc1ccc(N2N=C(C(=O)O)CCC2=O)cc1Cl	none
Cc1c(N=Nc2c(-c3ccc([N+](=O)[O-])cc3)[nH]n(C(N)=S)c2=O)cccc1[N+](=O)[O-]	TWEAK Fn14 block 70.1
Cc1nn(CC(=O)NCCCN2CCC(Cc3ccccc3)CC2)c(=O)c2cc(-c3ccccc3)nn12	Peg3 prom inh 100
O=C(c1[nH]ncc1-c1ccccc1)C1CO1 (centres undefined)	none
Cc1cccc(C(=O)NNC(=O)c2c(O)c3ccccc3n(C)c2=O)c1	none
CCN(CC)C(=O)Oc1ccc2c(=O)c(-c3ccc(OC)cc3)coc2c1	none
COc1ccccc1N1CCN(C(=O)c2cc3c(C)nc4ccccc4c3o2)CC1	TROY NFkB inh 51
COc1ccc(N2CCN(C(=O)c3cc(-c4ccc(F)cc4)[nH]c3C)CC2)cc1	none
CCCNC(=O)c1n[nH]c2c1CC(C(C)(C)CC)CC2 (centres undefined)	none
CCn1cc(C(=O)NCc2cccs2)c(=O)c2ccc(C)nc21	none
COc1ccc(Cl)cc1NC(=S)NCc1cccnc1	none
CC(C)n1c(O)c(N=NC(=O)CNC(=O)c2cccnc2)c2ccccc21	none
CCN(CC)S(=O)(=O)c1cc(NC(=O)C(=O)c2c(-c3ccccc3)cc3ccccn23)ccc1C	TWEAK Fn14 block 61.7
Cc1cccc(NC(=S)N/N=C/c2cccc([N+](=O)[O-])c2)c1	none
COc1cc(C(=O)NC2CCN(C)CC2)ccc1Nc1ncc2c(n1)N(Cc1ccccc1)CCC(=O)N2C	none
CCCc1nc2oc3c(NCC4CCCO4)ncnc3c2c2c1COC(C)(C)C2 (centres undefined)	none
COC(=O)c1ccc2[nH]c3c(c2c1)CC(C)CC3 (centres undefined)	none
O=C1/C(=C\c2ccncc2)CCc2ccccc21	none
COc1ccc(-n2c(Cc3cccn3C)nnc2SCC(=O)Nc2ccc(C)c(Cl)c2)cc1	TWEAK Fn14 block 52.4
CC[C@]12C(=O)N(C)C[C@H]([C@@H]3C(=O)N(Cc4ccccc4)C(=O)[C@@H]31)N2C(=O)c1ccccc1	none
OCCCn1c(C2CCCN2c2nc(-c3ccc(Cl)cc3)cs2)nc2cc(Cl)c(N3CCCCC3)cc21 (centres undefined)	Peg3 prom inh 71.9
O=C(c1ccccc1)C(CN1CCCCC1)c1ccccc1 (centres undefined)	CF NFkB inh 85, KKLEB cytotox -63, TWEAK Fn14 block 71, Peg3 prom inh 103
Cc1cccc(NC(=O)c2nc[nH]c2C(=O)N2CCN(C(=O)OC(C)(C)C)CC2)c1	none
O=C(CCl)N1c2ccccc2Oc2ccc3ccccc3c21	TWEAK Fn14 block 69.1, TROY NFkB inh 73.5
O=[N+]([O-])c1ccccc1COc1ccc(Cl)c2cccnc12	TWEAK Fn14 block 65.3
CSc1ccc(CN2CCc3c([nH]c4ccccc34)C2)cc1	none
CCOC(=O)c1c(-c2ccccc2)csc1NC(=O)CSc1nc(N)cc(N)n1	TWEAK Fn14 block 86
COc1ccc([C@@H]2C[C@H]3CN(c4ccccc4)C(=O)[C@]34CCCN24)c(OC)c1OC	none
C[C@H](CO)N1C[C@H](C)[C@@H](CN(C)S(=O)(=O)c2ccccc2)Oc2ccc(NC(=O)Nc3ccc(C(F)(F)F)cc3)cc2C1=O	TWEAK Fn14 block 61
CCc1ccc(N=Nc2ccc(O)c3[nH]cnc23)cc1	none
Cc1nnc(SCC(=O)Nc2ccc(-c3nc4ccccc4s3)cc2)s1	TWEAK Fn14 block 77, TROY NFkB inh 55
O=C(Nc1cccc2ncccc12)c1ccc2c(c1)OCCO2	TWEAK Fn14 block 83 (no result: TROY NFkB inh)
CCc1nc2c(OCc3ccc(Cl)cc3)cccn2c1N(C)C(=O)C1CC1	none
Cc1ccc(C)c(N2CCN(S(=O)(=O)c3c(C(=O)N4CCCCC4)c(C)n(C)c3C)CC2)c1	none
CC(C)(C)S(=O)(=O)c1cnc2c(-c3ccsc3)cnn2c1N	none
O=C(Nc1nc2cc3c(cc2s1)OCO3)c1ccco1	TWEAK Fn14 block 90, TROY NFkB inh 56
O=C(NCCN1CCOCC1)c1ccc(/C=C2\Sc3ccccc3N(Cc3ccccc3F)C2=O)cc1	Peg3 prom inh 59.2
Cc1c(C(=O)N2CCCCC2)c(S(=O)(=O)N(C)Cc2ccco2)c(C)n1C	none
Cc1c(C(=O)Nc2cnccn2)oc2ccccc12	none
CNC(=O)NNC(=O)c1csc(-c2ccc(C(F)(F)F)cc2Cl)n1	none
Cc1ccc(CNC(=O)c2ccc3c(c2)NC(=O)C(N2CCOCC2)S3)cc1 (centres undefined)	none
N#Cc1cc2c(nc1SCC(=O)N1CCCCC1)CCCCC2	TROY NFkB inh 56
COC(=O)/C=C\C(C#N)(C#N)N=Cc1ccc(OC)cc1	Peg3 prom inh 105
COc1cccc2cc(-c3nnc(SCC(=O)Nc4cc(C(F)(F)F)ccc4Cl)n3N)oc12	none
CN(C(=O)C1CCCN(S(=O)(=O)c2cccc([N+](=O)[O-])c2)C1)C1CCS(=O)(=O)C1 (centres undefined)	none
CC(C)(C)NC(=O)CSc1nc2ccc(NC(=O)CSc3nnnn3Cc3ccccc3)cc2s1	TWEAK Fn14 block 73, TROY NFkB inh 50
COc1ccc(-c2sc3ccccc3c2C#CCO)cc1	none
Nc1cccc(-c2nc3ccc(N)cc3s2)c1	TWEAK Fn14 block 78
Cc1ccccc1Nc1nnc(SCC(=O)Nc2ncc(C(F)(F)F)cc2Cl)s1	none
CC(=O)c1c(C)[nH]c(C(=O)NCc2ccccc2F)c1C	TWEAK Fn14 block 54.3
c1cncc(-c2csc(-c3cccnc3)n2)c1	none
COc1ccc(CC(=O)Nc2cccc(-c3nnc(-c4ccccc4)o3)c2)cc1OC	TWEAK Fn14 block 102, Peg3 prom inh 100, TROY NFkB inh 69
Cn1cccc1/C=C1\CCc2ccccc2C1=O	TWEAK Fn14 block 76
COc1cc2[nH]c(C(=O)Nc3ccc4c(c3)OCCO4)cc2c(OC)c1OC	TWEAK Fn14 block 71, TROY NFkB inh 56
CCOC(=O)C1CCCN(c2c(NCCc3ccc(C)cc3)c(=O)c2=O)C1 (centres undefined)	none
COCCNC(=O)c1cccc2c1C(=O)c1ccc(N3CCOCC3)cc1S2(=O)=O	none
COc1ccc(-n2cc(CNCC3CCOCC3)c(-c3cccc(F)c3)n2)cc1	TWEAK Fn14 block 84
COc1ccccc1CNC(=O)c1oc2ccccc2c1C	TROY NFkB inh 50.9
Cc1ccc2c(c1)sc1nc(=O)n(-c3ccc(Cl)c(Cl)c3)c(=O)n12	TWEAK Fn14 block 55
